Results taken from PubChem BioAssay (Tox21).
Inconclusive results are not listed. The source made the active and inactive calls. Unless noted, the call rests on the fitted dose curve; in most records, active means well fitted curve in the direction sought with a large enough effect in the repeat runs; inconclusive means weak or mixed curves; inactive means no such curve, though single readings can be large; an effect the other way counts as inactive or inconclusive.

Experiments:
[1] = qHTS assay to identify aromatase inhibitors - cell viability counter screen (AID 743084);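 further: cells stimulated with testosterone during compound exposure; nearly all actives have a fitted effect of over 55% in size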
[2] = molecular target: Aryl hydrocarbon receptor (Homo sapiens) (UniProt P35869); assay: qHTS assay to identify small molecule that activate the aryl hydrocarbon receptor (AhR) signaling pathway (AID 743085);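 further: HG2L7.5c1 human HepG2 liver cells with stably integrated DRE-driven firefly reporter; series mostly up to about 70 µM; nearly all actives have a fitted effect of over 15% in size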
Sequence of Aryl hydrocarbon receptor (Homo sapiens) (P35869 whole entry, looked up): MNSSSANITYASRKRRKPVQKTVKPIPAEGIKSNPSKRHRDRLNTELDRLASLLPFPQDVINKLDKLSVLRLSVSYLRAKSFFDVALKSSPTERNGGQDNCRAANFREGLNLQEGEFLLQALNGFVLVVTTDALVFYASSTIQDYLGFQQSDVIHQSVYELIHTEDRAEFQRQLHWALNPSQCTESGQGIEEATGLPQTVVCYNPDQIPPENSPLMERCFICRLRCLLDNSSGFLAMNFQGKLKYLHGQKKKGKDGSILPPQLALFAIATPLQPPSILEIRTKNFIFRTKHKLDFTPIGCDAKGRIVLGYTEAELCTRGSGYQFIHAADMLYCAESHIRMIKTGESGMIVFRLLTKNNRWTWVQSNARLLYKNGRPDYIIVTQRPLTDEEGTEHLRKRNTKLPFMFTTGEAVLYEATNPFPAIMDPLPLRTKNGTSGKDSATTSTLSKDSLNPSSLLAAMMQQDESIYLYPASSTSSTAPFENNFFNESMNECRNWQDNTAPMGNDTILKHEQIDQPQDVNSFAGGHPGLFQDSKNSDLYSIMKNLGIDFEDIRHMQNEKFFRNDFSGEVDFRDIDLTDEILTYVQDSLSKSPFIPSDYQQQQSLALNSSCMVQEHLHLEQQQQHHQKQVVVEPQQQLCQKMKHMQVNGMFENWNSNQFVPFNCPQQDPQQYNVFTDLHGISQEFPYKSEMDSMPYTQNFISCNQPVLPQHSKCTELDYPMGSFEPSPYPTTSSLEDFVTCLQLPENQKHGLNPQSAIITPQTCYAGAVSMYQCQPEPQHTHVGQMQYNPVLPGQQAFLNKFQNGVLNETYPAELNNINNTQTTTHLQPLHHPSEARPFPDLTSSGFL
Outline: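 HepG2 cells stably carrying a 20-DRE firefly luciferase reporter (HG2L7.5c1) treated with compound for 24 hr at 37C. Luciferase read by ONE-Glo luminescence, with CellTiter-Fluor viability read first.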

[3] = qHTS assay to identify small molecule that activate the aryl hydrocarbon receptor (AhR) signaling pathway - cell viability counter screen (AID 743086);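 further: HepG2 liver cells carrying the AhR DRE luciferase reporter; series mostly up to about 70 µM; nearly all actives have a fitted effect of over 45% in size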
Outline: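 Cytotoxicity counter screen: CellTiter-Fluor signal (30 min, 37 C) in 4000 HepG2 cells/well carrying the DRE-luciferase reporter, following 24 h compound exposure at 37 C.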

[4] = molecular target: Peroxisome proliferator-activated receptor gamma (Homo sapiens) (UniProt P37231); assay: qHTS assay to identify small molecule agonists of the peroxisome proliferator-activated receptor gamma (PPARg) signaling pathway (AID 743094; active means well fitted activation curve with a large enough effect in the signal ratio in the repeat runs, not every such curve was filed as active; the % refers to the signal ratio)
Sequence of Peroxisome proliferator-activated receptor gamma (Homo sapiens) (P37231 whole entry, looked up): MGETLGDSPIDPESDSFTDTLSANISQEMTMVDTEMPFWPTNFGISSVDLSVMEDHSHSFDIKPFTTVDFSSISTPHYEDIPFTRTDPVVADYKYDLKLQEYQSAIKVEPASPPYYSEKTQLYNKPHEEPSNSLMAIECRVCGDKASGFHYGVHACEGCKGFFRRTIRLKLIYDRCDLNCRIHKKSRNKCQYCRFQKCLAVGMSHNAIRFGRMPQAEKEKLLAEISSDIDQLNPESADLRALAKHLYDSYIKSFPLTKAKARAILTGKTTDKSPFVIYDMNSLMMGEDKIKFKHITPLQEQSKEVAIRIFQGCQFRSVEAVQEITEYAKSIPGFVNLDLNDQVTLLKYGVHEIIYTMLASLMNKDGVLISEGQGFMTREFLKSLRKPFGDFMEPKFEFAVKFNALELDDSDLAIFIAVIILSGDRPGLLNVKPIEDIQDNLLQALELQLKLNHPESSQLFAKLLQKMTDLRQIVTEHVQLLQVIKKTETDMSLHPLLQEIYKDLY
Outline: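 Following 5 h plating at 37C, PPARg-bla HEK293H cells receive compound or DMSO for 17 h; fluorescence intensity is recorded after LiveBLAzer B/G loading for 1 h at room temperature.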

[5] = molecular target: Peroxisome proliferator-activated receptor gamma (Homo sapiens) (UniProt P37231); assay: qHTS assay to identify small molecule antagonists of the peroxisome proliferator-activated receptor gamma (PPARg) signaling pathway (AID 743191; calls by dose curve; further: series mostly up to about 63 µM; nearly all actives have a fitted effect of over 30% in size)
Outline: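 Beta-lactamase reporter under UAS control in HEK293H PPARg-bla cells; compound treatment 17 h at 37C. Read-out: fluorescence intensity after 1 h room-temperature incubation with LiveBLAzer B/G FRET substrate.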

[6] = qHTS assay to identify small molecule antagonists of the peroxisome proliferator-activated receptor gamma (PPARg) signaling pathway - cell viability counter screen (AID 743194); further: nearly all actives have a fitted effect of over 55% in size
Outline: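 Viability was measured as CellTiter-Glo luminescence in GeneBLAzer PPARg UAS-bla HEK293H cells. These cells had been exposed 17 h at 37 C to compounds together with rosiglitazone at 50 nM final, with the beta-lactamase readout taken in the same wells.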

[7] = qHTS assay for small molecule agonists of the antioxidant response element (ARE) signaling pathway (AID 743202; active means well fitted activation curve with a large enough effect in the signal ratio in the repeat runs, not every such curve was filed as active; the % refers to the signal ratio)
Outline: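 Quantitative high-throughput format in HepG2 cells bearing an integrated ARE-beta-lactamase reporter. Compound exposure lasted 16 h at 37 C, and fluorescence was read 2 h after adding LiveBLAzer B/G substrate at room temperature.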

[8] = qHTS assay for small molecule activators of the heat shock response signaling pathway - cell viability counter screen (AID 743209); further: nearly all actives have a fitted effect of over 50% in size
Outline: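 Counter screen for cytotoxicity in HeLa HSE-bla reporter cells. Treatment was 5 h at 37 C; viability was detected by luminescent ATP assay (CellTiter-Glo) in the same wells as the beta-lactamase read.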

[9] = qHTS assay to identify small molecule agonists of the peroxisome proliferator-activated receptor delta (PPARd) signaling pathway - cell viability counter screen (AID 743211); further: nearly all actives have a fitted effect of over 55% in size
Outline: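 PPARd-bla HEK293H cells (3000/well) were pre-incubated 5 h at 37 C, then exposed to compound for 17 h at 37 C. After 2 h with LiveBLAzer substrate, CellTiter-Glo was added to the same wells; luminescence read after 30 min at room temperature.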

[10] = molecular target: Peroxisome proliferator-activated receptor delta (Homo sapiens) (UniProt Q03181); assay: qHTS assay to identify small molecule agonists of the peroxisome proliferator-activated receptor delta (PPARd) signaling pathway (AID 743212; calls by dose curve)
Sequence of Peroxisome proliferator-activated receptor delta (Homo sapiens) (Q03181 whole entry, looked up): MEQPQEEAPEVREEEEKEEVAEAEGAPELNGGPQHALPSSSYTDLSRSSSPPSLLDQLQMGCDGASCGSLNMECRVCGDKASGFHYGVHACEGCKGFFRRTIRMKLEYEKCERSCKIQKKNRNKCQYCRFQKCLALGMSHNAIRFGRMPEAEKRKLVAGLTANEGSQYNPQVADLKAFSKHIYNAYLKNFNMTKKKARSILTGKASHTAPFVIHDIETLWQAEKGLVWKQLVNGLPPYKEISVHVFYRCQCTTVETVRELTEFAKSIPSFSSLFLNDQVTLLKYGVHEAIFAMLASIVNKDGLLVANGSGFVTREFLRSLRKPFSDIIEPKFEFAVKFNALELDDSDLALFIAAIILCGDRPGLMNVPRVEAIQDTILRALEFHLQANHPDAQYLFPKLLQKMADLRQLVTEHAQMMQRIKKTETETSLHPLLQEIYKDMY
Outline: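 HEK293H PPARd-bla cells; 5 h preincubation 37 C/5% CO2; compound (DMSO) 37 C; LiveBLAzer B/G FRET substrate 2 h RT; fluorescence intensity.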

[11] = qHTS assay to identify small molecule antagonists of the peroxisome proliferator-activated receptor delta (PPARd) signaling pathway - cell viability counter screen (AID 743213); further: nearly all actives have a fitted effect of over 50% in size
Outline: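 PPARd-bla HEK293H cells (3000/well) got compound plus 300 nM L165041 agonist for 17 h at 37 C. Viability in the same wells came from CellTiter-Glo luminescence after 30 min at room temperature.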

[12] = qHTS assay to identify small molecule agonists of the farnesoid-X-receptor (FXR) signaling pathway - cell viability counter screen (AID 743218); further: nearly all actives have a fitted effect of over 45% in size
Outline: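 After 16 h at 37 C with test compounds, FXR-bla HEK 293T cells were given LiveBLAzer B/G substrate for 2 h at RT and then CellTiter-Glo; luminescence was taken after 30 min.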

[13] = molecular target: Bile acid receptor (Homo sapiens) (UniProt Q96RI1); assay: qHTS assay to identify small molecule agonists of the farnesoid-X-receptor (FXR) signaling pathway (AID 743220; active means well fitted activation curve with a large enough effect in the signal ratio in the repeat runs, not every such curve was filed as active; the % refers to the signal ratio)
Sequence of Bile acid receptor (Homo sapiens) (Q96RI1 whole entry, looked up): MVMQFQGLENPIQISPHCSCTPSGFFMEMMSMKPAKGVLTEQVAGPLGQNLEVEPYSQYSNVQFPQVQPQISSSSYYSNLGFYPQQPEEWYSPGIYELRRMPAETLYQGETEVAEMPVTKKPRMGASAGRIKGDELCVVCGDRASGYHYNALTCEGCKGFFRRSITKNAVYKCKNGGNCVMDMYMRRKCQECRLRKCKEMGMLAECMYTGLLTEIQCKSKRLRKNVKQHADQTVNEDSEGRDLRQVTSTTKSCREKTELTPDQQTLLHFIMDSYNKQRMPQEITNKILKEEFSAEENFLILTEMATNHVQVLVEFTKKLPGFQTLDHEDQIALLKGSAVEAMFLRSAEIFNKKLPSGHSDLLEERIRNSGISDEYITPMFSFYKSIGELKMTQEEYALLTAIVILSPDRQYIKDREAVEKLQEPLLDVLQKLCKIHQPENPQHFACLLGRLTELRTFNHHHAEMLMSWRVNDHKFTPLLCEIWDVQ
Outline: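 Beta-lactamase reporter under UAS control in GeneBLAzer FXR HEK 293T cells (5000/well) measured with LiveBLAzer FRET substrate after 2 h at room temperature. Compound exposure lasted 16 h at 37C.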

[14] = molecular target: Vitamin D3 receptor (Homo sapiens) (UniProt P11473); assay: qHTS assay to identify small molecule agonists of the vitamin D receptor (VDR) signaling pathway (AID 743222; calls by dose curve)
Sequence of Vitamin D3 receptor (Homo sapiens) (P11473 whole entry, looked up): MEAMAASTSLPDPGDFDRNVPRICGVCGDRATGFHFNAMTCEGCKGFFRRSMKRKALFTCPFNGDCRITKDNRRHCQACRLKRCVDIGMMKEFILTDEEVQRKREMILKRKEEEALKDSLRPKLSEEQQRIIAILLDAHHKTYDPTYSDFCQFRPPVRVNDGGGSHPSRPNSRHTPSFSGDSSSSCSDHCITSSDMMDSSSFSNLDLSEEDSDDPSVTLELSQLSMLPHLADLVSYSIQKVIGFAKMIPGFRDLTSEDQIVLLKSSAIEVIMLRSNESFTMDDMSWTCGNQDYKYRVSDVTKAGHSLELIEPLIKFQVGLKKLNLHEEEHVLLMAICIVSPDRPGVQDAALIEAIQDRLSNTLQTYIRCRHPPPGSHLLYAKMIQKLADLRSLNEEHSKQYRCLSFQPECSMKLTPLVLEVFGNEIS
Outline: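 VDR-bla cells were seeded, left 4 h, treated with compounds in DMSO for 16 h, incubated 2 h at RT with B/G FRET substrate, and read for fluorescence.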

[15] = molecular target: Vitamin D3 receptor (Homo sapiens) (UniProt P11473); assay: qHTS assay to identify small molecule antagonists of the vitamin D receptor (VDR) signaling pathway (AID 743223; active means well fitted inhibition curve with a large enough effect in the signal ratio in the repeat runs, not every such curve was filed as active; the % refers to the signal ratio)
Outline: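 VDR-bla cells were treated with compound plus 3 nM final 1alpha,25-dihydroxyvitamin D3 for 16 h at 37C. Beta-lactamase reporter read by B/G FRET substrate fluorescence after 2 h at room temperature. qHTS format.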

[16] = qHTS assay for small molecule agonists of the antioxidant response element (ARE) signaling pathway - cell viability counter screen (AID 743203; calls by dose curve; further: nearly all actives have a fitted effect of over 55% in size)
Outline: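 Compounds in DMSO were pinned onto ARE-bla HepG2 cells plated 5 hrs earlier at 2,000 cells/well. Sixteen hours later at 37C/5% CO2, CellTiter-Glo was added and luminescence measured after 30 min at room temperature.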

[17] = qHTS assay to identify small molecule antagonists of the farnesoid-X-receptor (FXR) signaling pathway - cell viability counter screen (AID 743221; active means well fitted cell-killing curve with a large enough effect in the repeat runs, not every such curve was filed as active; further: nearly all actives have a fitted effect of over 50% in size)
Outline: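 GeneBLAzer FXR-UAS-bla HEK 293T cells, compound plus chenodeoxycholic acid (50 uM final), 16 h at 37 C. CellTiter-Glo added to the same wells after the beta-lactamase read; luminescence read after 30 min at room temperature as viability.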

[18] = qHTS assay for small molecule activators of the heat shock response signaling pathway (AID 743210; active means well fitted activation curve with a large enough effect in the signal ratio in the repeat runs, with a control signal flat, not every such curve was filed as active; the % refers to the signal ratio;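 further: HeLa cells with beta-lactamase reporter driven by heat shock elements; series mostly up to about 63 µM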)
Outline: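 HeLa HSE-bla cells, overnight plating; cpd in DMSO 5 h, 37 C; LiveBLAzer B/G FRET substrate 2.5 h RT; fluorescence intensity read.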

[19] = molecular target: Peroxisome proliferator-activated receptor delta (Homo sapiens) (UniProt Q03181); assay: qHTS assay to identify small molecule antagonists of the peroxisome proliferator-activated receptor delta (PPARd) signaling pathway (AID 743215; active means well fitted inhibition curve with a large enough effect in the signal ratio in the repeat runs, not every such curve was filed as active; the % refers to the signal ratio;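 further: cells stimulated with agonist L165041 at 300 nM final during compound exposure; series mostly up to about 62 µM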)
Outline: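 With L165041 present at 300 nM final, compounds were incubated 17 h at 37 C on PPARd UAS-bla HEK293H cells. A FRET-based beta-lactamase substrate was then applied for 2 h at room temperature and fluorescence intensity recorded.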

[20] = molecular target: Bile acid receptor (Homo sapiens) (UniProt Q96RI1); assay: qHTS assay to identify small molecule antagonists of the farnesoid-X-receptor (FXR) signaling pathway (AID 743217; active means well fitted inhibition curve with a large enough effect in the signal ratio in the repeat runs, not every such curve was filed as active; the % refers to the signal ratio)
Outline: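 In this cell-based antagonist screen, inhibition of CDCA-driven (50 uM final) UAS-beta-lactamase expression in HEK 293T cells was measured by FRET fluorescence following 16 h compound exposure at 37 °C.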
On the % scale 0 is the no-effect control and ±100 the full control effect.

CCC(C)N (configuration not stated)
inactive: Potency [1] | Potency [2] | Potency [3] | outcome [4] | Potency [5] | outcome [6] | Potency [7] | outcome [8] | outcome [9] | outcome [10] | outcome [11] | Potency [12] | outcome [13] | outcome [14] | outcome [15]

CCC(=O)OCCC(C)CCC=C(C)C (configuration not stated)
inactive: Potency [1] | Potency [2] | Potency [3] | outcome [4] | Potency [5] | outcome [6] | outcome [16] | outcome [8] | outcome [9] | Potency [12] | outcome [17] | outcome [14] | outcome [15]

CCCCCCCCCCC
inactive: Potency [1] | Potency [2] | Potency [3] | outcome [4] | Potency [5] | outcome [6] | outcome [16] | outcome [8] | outcome [18] | outcome [9] | outcome [11] | Potency [12] | outcome [17]

C=C(C)C(=O)OC1CC(C)CC(C)(C)C1 (configuration not stated)
inactive: Potency [1] | Potency [2] | Potency [3] | outcome [4] | Potency [5] | outcome [6] | outcome [16] | outcome [8] | outcome [9] | outcome [10] | outcome [19] | Potency [12] | outcome [13] | outcome [17] | outcome [14] | outcome [15]

CCOC(=O)OCC/C(SC(=O)OCC)=C(\C)N(C=O)Cc1cnc(C)nc1N
inactive: Potency [1] | Potency [2] | Potency [3] | outcome [4] | Potency [5] | outcome [6] | Potency [7] | outcome [8] | outcome [18] | outcome [9] | Potency [12] | outcome [17] | outcome [14] | outcome [15]

CCCCCCCCCOCC1CO1 (configuration not stated)
inactive: Potency [1] | Potency [2] | Potency [3] | outcome [4] | Potency [5] | outcome [6] | outcome [16] | outcome [8] | outcome [9] | outcome [10] | outcome [11] | outcome [17] | outcome [14] | outcome [15]

Nc1ccc(/C=C/c2ccc(N)cc2S(=O)(=O)O)c(S(=O)(=O)O)c1
inactive: Potency [1] | Potency [2] | Potency [3] | activity change, negative = cytotoxicity [6] -0.597% [at 0.55 µM] | activation [7] -8.26% [at 0.756 µM] | viability change, negative = cytotoxic [16] -11% [at 0.756 µM] | activity change, negative = cytotoxicity [8] 6.28% [at 0.55 µM] | activation [18] 0.7% [at 0.55 µM] | activity change, negative = cytotoxicity [9] 4.06% [at 0.55 µM] | activation [10] -0.496% [at 0.55 µM] | ratio activity, negative = inhibition [19] -1.73% [at 0.575 µM] | activity change, negative = inhibition [20] 3.76% [at 0.55 µM] | viability change, negative = cytotoxic [12] 14.9% [at 0.55 µM] | activation [13] 1.54% [at 0.55 µM] | activity change, negative = cytotoxicity [17] 5.38% [at 0.55 µM] | activation [14] 1.93% [at 0.554 µM] | activity change, negative = inhibition [15] 0.787% [at 0.628 µM]

CCCOCCOCCOCCO
inactive: Potency [1] | Potency [2] | Potency [3] | Potency [5] | Potency [7] | outcome [8] | outcome [18] | outcome [9] | outcome [11] | outcome [20] | outcome [13] | outcome [17] | outcome [14]

NS(=O)(=O)c1cc2c(cc1Cl)NC(C(Cl)Cl)NS2(=O)=O (configuration not stated)
inactive: Potency [1] | Potency [2] | Potency [3] | outcome [4] | outcome [6] | outcome [16] | outcome [8] | outcome [18] | outcome [9] | outcome [11] | Potency [12] | outcome [13] | outcome [17] | outcome [14]

CC(=O)OCC(=O)[C@@]1(O)[C@H](OC(C)=O)C[C@H]2[C@@H]3CCC4=CC(=O)C=C[C@]4(C)[C@@]3(F)[C@@H](O)C[C@@]21C
inactive: Potency [1] | Potency [2] | Potency [3] | Potency [5] | outcome [6] | Potency [7] | outcome [16] | outcome [8] | outcome [18] | outcome [9] | outcome [10] | outcome [11] | outcome [20] | Potency [12] | outcome [13] | outcome [17] | outcome [14] | outcome [15]

OC[C@@H](O)[C@H](O)[C@@H](O)[C@@H](O)CO
inactive: Potency [1] | Potency [2] | Potency [3] | Potency [5] | outcome [6] | Potency [7] | outcome [16] | outcome [8] | outcome [18] | outcome [9] | outcome [11] | Potency [12] | outcome [17] | outcome [14]

CCCC(C)CC (configuration not stated)
inactive: Potency [1] | Potency [2] | Potency [3] | Potency [5] | outcome [6] | Potency [7] | outcome [16] | outcome [8] | outcome [18] | outcome [9] | outcome [10] | outcome [11] | outcome [19] | Potency [12] | outcome [17] | outcome [14] | outcome [15]

C[C@H]1O[C@H](O[C@H]2[C@H](O)[C@@H](O)[C@@H](O[C@H]3[C@H](O)[C@@H](O)[C@H](O)O[C@@H]3CO)O[C@@H]2CO)[C@H](O)[C@@H](O)[C@@H]1N[C@H]1C=C(CO)[C@@H](O)[C@H](O)[C@H]1O
inactive: Potency [1] | Potency [2] | Potency [3] | Potency [5] | outcome [6] | Potency [7] | outcome [18] | outcome [10] | outcome [11] | outcome [19] | Potency [12] | outcome [17] | outcome [14] | outcome [15]
